# Reference: publication PMC4336329 (PLoS ONE, 2015)
# The whole screen tested about 310,000 compounds, of which about 14,000 (4.5%) showed an effect of 50% or more. The effect is printed as a negative number. Only a selection was taken, and strong results are over-represented in it overall.
# Biological target: human ether-à-go-go-related gene (hERG) potassium channel (human, UniProt Q12809)
# Experiment: primary screen, population patch clamp on CHO cells stably expressing hERG; higher = less effect of the substance
# 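Note: peak tail current of the secondary pulse compared with the same well before compound.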
# Chain of human ether-à-go-go-related gene (hERG) potassium channel (Q12809 whole entry, looked up): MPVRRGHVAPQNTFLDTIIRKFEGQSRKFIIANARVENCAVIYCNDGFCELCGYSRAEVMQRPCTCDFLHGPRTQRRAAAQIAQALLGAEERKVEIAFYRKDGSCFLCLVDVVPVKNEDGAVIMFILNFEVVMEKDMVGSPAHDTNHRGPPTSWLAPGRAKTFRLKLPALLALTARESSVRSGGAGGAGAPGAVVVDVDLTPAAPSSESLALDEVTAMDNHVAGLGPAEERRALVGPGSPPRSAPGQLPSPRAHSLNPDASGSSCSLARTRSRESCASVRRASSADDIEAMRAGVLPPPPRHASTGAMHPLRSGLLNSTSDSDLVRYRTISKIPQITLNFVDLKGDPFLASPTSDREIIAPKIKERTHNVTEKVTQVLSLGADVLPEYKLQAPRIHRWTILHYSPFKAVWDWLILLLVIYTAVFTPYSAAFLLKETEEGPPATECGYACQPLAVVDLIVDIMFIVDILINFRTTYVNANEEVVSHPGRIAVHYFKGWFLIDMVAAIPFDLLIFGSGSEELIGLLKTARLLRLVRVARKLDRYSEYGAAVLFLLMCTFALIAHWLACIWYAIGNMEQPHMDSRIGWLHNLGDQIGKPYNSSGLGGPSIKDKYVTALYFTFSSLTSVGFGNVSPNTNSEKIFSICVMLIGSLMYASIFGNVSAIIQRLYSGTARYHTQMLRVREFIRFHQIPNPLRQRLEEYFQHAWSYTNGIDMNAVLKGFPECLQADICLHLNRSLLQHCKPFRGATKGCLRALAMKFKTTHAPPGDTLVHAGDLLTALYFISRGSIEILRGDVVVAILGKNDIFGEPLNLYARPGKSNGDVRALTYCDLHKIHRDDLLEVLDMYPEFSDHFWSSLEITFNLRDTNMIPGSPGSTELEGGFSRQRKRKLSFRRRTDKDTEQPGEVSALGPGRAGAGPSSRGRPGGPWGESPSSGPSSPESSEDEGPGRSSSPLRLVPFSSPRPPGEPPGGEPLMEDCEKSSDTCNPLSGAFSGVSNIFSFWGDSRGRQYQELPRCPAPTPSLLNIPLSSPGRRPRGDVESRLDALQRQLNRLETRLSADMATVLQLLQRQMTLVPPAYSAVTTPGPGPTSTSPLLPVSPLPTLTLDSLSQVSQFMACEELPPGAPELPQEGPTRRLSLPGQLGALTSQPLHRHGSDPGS
row,SMILES,"hERG current change (%, negative = inhibition) at 10uM"
1,CC(CNC(=O)c1cccs1)c1ccc([N+](=O)[O-])cc1 (stereo not drawn),4.3%
2,Cc1cccc(C)c1NC(=O)CN(C)C(=O)c1cc([N+](=O)[O-])ccc1N1CCOCC1,24.1%
3,COCCCNCCCOc1ccc(C(C)(C)c2ccccc2)cc1.O=C(O)C(=O)O,-19.9%
4,CCOC(=O)c1cnc2ccc(OCC)cc2c1N1CCN(c2ccccc2OC)CC1,-5.78%
5,CCN1CCN(c2ccc(S(=O)(=O)N3CCOCC3)cc2NC(=O)c2ccccc2SC)CC1,-60.1%
6,O=C(N/N=C/c1c(O)ccc2ccccc12)c1cccnc1,7.7%
7,COc1ccc(NC(=O)Cc2ccccc2)cc1,4.36%
8,Cc1ccccc1NC(=O)CN1C(=O)S/C(=C\c2ccc(-c3cccc(C(=O)O)c3C)o2)C1=O,23.7%
9,CCCN1C(=O)c2cc(C(=O)Nc3ccccc3CC)ccc2C1O (stereo not drawn),2.3%
10,CC(=O)c1ccc(OCC(=O)Nc2ccccc2N2CCCC2)cc1,-2.74%
11,Cc1cc(N/N=C/c2ccccc2O)nc(N2CCOCC2)n1,6.96%
12,Cc1ccc(-c2nc(CN3CCCC(C(=O)N4CCOCC4)C3)c(C)o2)cc1 (stereo not drawn),-37.5%
13,CC(=O)CCC(=O)N1CCCC(CNC(=O)c2ccc(-c3ccccc3)cc2)C1 (stereo not drawn),-13.8%
14,CCCOc1cccc(C2C(C(=O)c3ccc(C)o3)=C(O)C(=O)N2c2nc(C)c(C(C)=O)s2)c1 (stereo not drawn),9.66%
15,Cc1ccc(NC(=O)c2ccc3nc(N4CCOCC4)sc3c2)c(Cl)c1,6.14%
16,Cc1cc(CNC(=O)c2cccc(OC3CCN(S(=O)(=O)N(C)C)CC3)c2)on1,0.225%
17,O=C(CCc1ccccc1)NCC(=O)N/N=C/c1ccc(O)cc1O,-8.41%
18,NC(=O)c1ccccc1NC(=O)CN1CCN(Cc2ccccc2)CC1,-78.3%
19,O=C(OC(C(=O)Nc1ccc([N+](=O)[O-])cc1Br)c1ccccc1)c1ccccc1 (stereo not drawn),5.91%
20,O=C(CSc1nnc(Cc2cc(=O)[nH]c(=O)[nH]2)n1-c1ccc(Cl)cc1)NC1CCCC1,10.7%
21,COCCNC(=O)/C(C#N)=C/c1cc(C)n(C2CCCCC2)c1C,-0.875%
22,C(#CCN1CCOCC1)COCC#Cc1ccccc1.Cl,-2.16%
23,COc1cccc(-c2nnn(CC(=O)O)n2)c1,9.1%
24,CCOC(=O)C1CCN(S(=O)(=O)c2cccc(-c3cn4ccccc4n3)c2)CC1,-60.4%

row,SMILES,"hERG current change (%, negative = inhibition) at 10uM"
1,Cn1nc(C(=O)OCC(=O)NCCc2ccccc2)c2ccccc2c1=O,2.9%
2,C=CCc1ccc(OCCCCNC(C)CC)c(OC)c1.O=C(O)C(=O)O (stereo not drawn),-39.3%
3,Cc1ccc(OCC(=O)N/N=C2/SCC(=O)N2Cc2ccco2)cc1,-28%
4,CN(C)CCn1c2c(c(SCC(=O)Nc3nccs3)nc1=O)CCCC2,-30%
5,Cc1noc(C)c1CSc1nnc(C)c(=O)[nH]1,7.14%
6,O=C(NC1CCCN(Cc2ccc(Cl)cc2)C1)c1c(F)ccc(F)c1F (stereo not drawn),-75.3%
7,Cc1ccc(S(=O)(=O)c2cc3c(=O)n4cccc(C)c4nc3n(Cc3ccncc3)c2=N)cc1,-40.8%
8,CCCC(=O)Nc1ccc(NC(=O)c2ccccn2)cn1,-8.57%
9,Cl.FC(F)(F)c1ccc2c(c1)N(CCCN1CCN(CCCl)CC1)c1ccccc1S2,-8.34%
10,COc1ccc(C(C)=O)cc1CSC(=N)N.Cl,9.4%
11,CCC(C(=O)Nc1ccc([N+](=O)[O-])cn1)c1ccccc1 (stereo not drawn),-67.4%
12,Cc1ccc(C(=O)N2CCN(c3ncc(C(F)(F)F)cc3Cl)CC2)s1,-59.8%
13,NCCCC[C@H]1CN=C(N)N1CCCCC1CCCCC1,-3.84%
14,CCOc1ccccc1N=Cc1c(O)c2ccccc2oc1=O,15.4%
15,CCCn1nnc(NC(=O)c2ccc(Cl)cc2Cl)n1,2.23%
16,Cc1[nH]n(-c2ccccc2)c(=O)c1/C=N/N1C(=O)c2cccc3cccc(c23)C1=O,3.73%
17,Cc1cccc(NC(=O)c2ccc(NCC3CCCO3)c([N+](=O)[O-])c2)n1 (stereo not drawn),14.2%
18,Cc1ncccc1C(=O)N1CCCC(C(=O)c2ccc3c4c(cccc24)CC3)C1 (stereo not drawn),-13.2%
19,Cc1c[nH]c2cccc(OCC(O)CNC(C)(C)C)c12.Cl (stereo not drawn),-8.91%
20,COc1ccc(Nc2nc(C(=O)NCc3ccco3)cs2)cc1,-14.4%
21,CCN(CC(=O)Nc1c(F)cccc1F)C(=O)C1CCC1,-13.8%
22,Cc1ccc(NC(=O)c2cc([N+](=O)[O-])ccc2N2CCOCC2)cc1C,-42.3%
23,CCCCN(C)CCCNC(=O)c1cc(-c2cccs2)nc2ccccc12,-85.6%
24,O=C(c1ccc(Cl)cc1)c1cnc(Nc2ccccc2Cl)s1,-1.11%

row,SMILES,"hERG current change (%, negative = inhibition) at 10uM"
1,O=C(c1cnn(C(=O)c2cccc(S(=O)(=O)N3CCOCC3)c2)c1)c1cc(Cl)cc(Cl)c1O,-44.5%
2,COc1ccc(CCN(C)C2CCCN(S(=O)(=O)c3ccccc3F)C2)cc1OC (stereo not drawn),-64.3%
3,Cc1ccc(Cn2c(C)nc3c(c2=O)c2nc4ccccc4nc2n3Cc2ccco2)cc1,5.72%
4,CCOC(=O)CSc1nc2ccccc2c(=O)n1CC,-14.6%
5,Cc1ccc(C2CC(=O)C=C(Nc3ccc(Cl)cc3)C2)cc1 (stereo not drawn),7.93%
6,Cc1cccc(-n2ncc3c(NCCCn4ccnc4)ncnc32)c1,-16.5%
7,CN(CCOc1ccccc1)C(=S)Nc1ccc(OC(F)F)cc1,-55.2%
8,COC(=O)c1nnn(-c2nonc2N)c1CSCCO,14.6%
9,Cc1ccc(/C=N/NS(=O)(=O)c2ccc([N+](=O)[O-])cc2)o1,26.4%
10,CCN(CC)CCCn1c2c(c(SCC(=O)N3CCCc4ccccc43)nc1=O)CCC2,-22.9%
11,Cc1cccc(-n2nnnc2SCC(=O)NCC2(N3CCOCC3)CCCCC2)c1C,-57.9%
12,CCc1ccc(OCC(O)CN2CCN(c3ccccc3)CC2)cc1.Cl (stereo not drawn),-60.3%
13,CCOc1ccc(CN(C)CC(=O)Nc2cc(C)c(C)cc2[N+](=O)[O-])cc1.CN(C)C=O,9.36%
14,CCOC(=O)C1CCCN(Cc2c(C(=O)N3CCOCC3)nc3ccccn23)C1 (stereo not drawn),8.12%
15,N#Cc1ccc(-c2csc(NNC(=O)c3ccccc3)n2)cc1,0.0899%
16,C=CCNC(=S)N1CCOCC1,-1.69%
17,COc1ccccc1NC(=O)NCCN1CCN(c2cccc(Cl)c2)CC1,-9.6%
18,CC1=C/C(=N\NC(=O)c2ccccc2)CC1,-53.1%
19,Cc1c(C(=O)N2CCC(n3nccc3NC(=O)C3CC3)CC2)[nH]c2ccc(Cl)cc12,-59.4%
20,CC(C)CN1CCC(=O)N([C@H](CSc2ccc(Br)cc2)Cc2ccccc2)CC1,-43.2%
21,Cn1cc(CN2CCC(N3CCNC(=O)CC3)CC2)c(-c2ccccc2F)n1,8.43%
22,Cc1ccc2[nH]c(=O)c(CN(CCN3CCOCC3)C(=O)Nc3ccc(F)cc3)cc2c1,-37%
23,CC(=O)Nc1ccc(NC(=O)C(C)Sc2n[nH]c(=O)n2Cc2ccccc2)cc1 (stereo not drawn),16%
24,COC(=O)C1(C)NC(c2ccco2)C2C(=O)N(c3ccc(C)cc3)C(=O)C21 (stereo not drawn),-22.5%

row,SMILES,"hERG current change (%, negative = inhibition) at 10uM"
1,COc1ccc(NC(=O)CN(C)C(=O)C2CC(=O)N(Cc3ccc(C)cc3)C2)cc1 (stereo not drawn),4.41%
2,Clc1ccc(-c2nnc(SCc3cn4ccsc4n3)n2CC2CCCO2)cc1 (stereo not drawn),-29.2%
3,CCc1ccccc1S(=O)(=O)Cc1ccc(C(=O)NCc2cccs2)o1,-22.5%
4,c1ccc2sc(SCSc3nc4ccccc4s3)nc2c1,15.8%
5,COc1ccc(C(=O)c2cc([N+](=O)[O-])ccc2N2CCN(C)CC2)cc1,-58.2%
6,Cc1ccc(S(=O)(=O)N2CCN(CC(=O)Nc3ccc([N+](=O)[O-])cc3)CC2)cc1C,-76.9%
7,CCn1cc(C(=O)OCC(=O)OC2CC(C)CCC2C(C)C)c(=O)c2ccc(C)nc21 (stereo not drawn),-51.8%
8,Cn1nc(C(=O)N2CCN(c3ccccc3F)CC2)c2c1-c1ccccc1S(=O)(=O)C2,-21.2%
9,COc1ccc(-c2cc(C(=O)N3CCN(c4ncccn4)CC3)c3ccccc3n2)cc1,-33.4%
10,COc1ccc(/C=N/NC(=O)CNC(=O)C2COc3ccccc3O2)cc1OC (stereo not drawn),-15.7%
11,O=[N+]([O-])c1ccc(S(=O)(=O)NCCN2CCOCC2)cc1,11.2%
12,O=C(CSc1nnc(-c2ccccc2Cl)o1)Nc1ccccn1,14.9%
13,Cc1nc(NC(CC(C)C)C(=O)O)c2nc(C)oc2n1 (stereo not drawn),-3.03%
14,CN(CC1CCOCC1)C(=O)c1ccc2nc(Cc3cccc(Cl)c3)oc2c1,-69.7%
15,CCCN1CCC(=O)N([C@H](CSc2ccccc2)CC(C)C)CC1,-66.4%
16,CCOc1ccc(CNc2nc3ccccc3n2CCN2CCOCC2)cc1.Cl,-64.2%
17,Cc1ccc(-c2nnn(CC(=O)N(Cc3ccc(F)cc3)C(C(=O)NC3CCCC3)c3ccncc3)n2)o1 (stereo not drawn),-12.4%
18,COc1cccc(-c2cc(=O)c3cc(NC(=O)c4ccc(N(C)C)cc4)ccc3[nH]2)c1,16.2%
19,Cl.N#C/C=C/N1CCN(Cc2ccc3c(c2)OCO3)CC1,1.29%
20,O=C(Cc1nnc(NC(=O)Nc2ccccc2F)s1)NCc1ccccc1,8.98%
21,CCOC(=O)c1csc(NC(=O)CN2CCN(C)CC2)n1,19%
